Assay results reported in the supplement of paper PMC12645437, “Orthogonal IMiD-Degron Pairs Induce Selective Protein Degradation in Cells” (ACS Chemical Biology, 2025).
Over roughly 8,300 sequences, “log2 fold change of degron read counts, EGFP-low vs EGFP+ sorted cells (limma voom), compound-induced degradation” has its median near -1.1; the highest 2% begin near 3.2. The full list was thinned out, with the highest values kept by preference.

T1: CRBN, Q96SW2
T1 chain: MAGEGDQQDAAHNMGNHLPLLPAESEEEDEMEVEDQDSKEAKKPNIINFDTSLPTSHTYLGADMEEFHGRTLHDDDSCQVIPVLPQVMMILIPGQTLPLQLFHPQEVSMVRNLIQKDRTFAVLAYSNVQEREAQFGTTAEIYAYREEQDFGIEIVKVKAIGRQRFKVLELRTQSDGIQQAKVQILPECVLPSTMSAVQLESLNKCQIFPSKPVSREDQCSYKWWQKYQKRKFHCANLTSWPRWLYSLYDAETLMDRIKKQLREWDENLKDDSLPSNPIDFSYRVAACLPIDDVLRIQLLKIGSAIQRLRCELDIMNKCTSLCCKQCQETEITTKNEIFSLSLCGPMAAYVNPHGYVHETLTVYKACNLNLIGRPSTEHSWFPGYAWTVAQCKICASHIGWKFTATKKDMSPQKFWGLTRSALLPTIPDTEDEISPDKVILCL

B1: 46F_47K_49N_50Q_52G_53R_54H_55F_67L_, Q9UKT9 (peptide)
chain: FKCNQCGRHFTQKGNLLRHIKL
B2: 46F_47I_49E_50I_52G_53A_54F_55F_67L_, Q9UKT9 (peptide)
chain: FICEICGAFFTQKGNLLRHIKL
B3: 46F_47E_49S_50V_52G_53H_54C_55F_67L_, Q9UKT9 (peptide)
chain: FECSVCGHCFTQKGNLLRHIKL
B4: 46F_47C_49N_50V_52G_53A_54V_55F_67L_, Q9UKT9 (peptide)
chain: FCCNVCGAVFTQKGNLLRHIKL
B5: 46F_47V_49N_50Q_52G_53H_54Y_55F_67L_, Q9UKT9 (peptide)
chain: FVCNQCGHYFTQKGNLLRHIKL
B6: 46F_47F_49N_50Q_52G_53H_54D_55F_67L_, Q9UKT9 (peptide)
chain: FFCNQCGHDFTQKGNLLRHIKL
B7: 46F_47V_49E_50V_52G_53A_54C_55F_67L_, Q9UKT9 (peptide)
chain: FVCEVCGACFTQKGNLLRHIKL
B8: 46F_47L_49E_50V_52G_53A_54C_55F_67L_, Q9UKT9 (peptide)
chain: FLCEVCGACFTQKGNLLRHIKL
B9: 46F_47M_49E_50V_52G_53A_54C_55F_67L_, Q9UKT9 (peptide)
chain: FMCEVCGACFTQKGNLLRHIKL
B10: 46F_47R_49E_50V_52G_53A_54C_55F_67L_, Q9UKT9 (peptide)
chain: FRCEVCGACFTQKGNLLRHIKL
B11: 46F_47Q_49E_50V_52G_53A_54C_55F_67L_, Q9UKT9 (peptide)
chain: FQCEVCGACFTQKGNLLRHIKL
B12: 46F_47S_49E_50V_52G_53A_54C_55F_67L_, Q9UKT9 (peptide)
chain: FSCEVCGACFTQKGNLLRHIKL
B13: 46F_47Y_49E_50V_52G_53A_54C_55F_67L_, Q9UKT9 (peptide)
chain: FYCEVCGACFTQKGNLLRHIKL
B14: 46F_47T_49E_50V_52G_53A_54C_55F_67L_, Q9UKT9 (peptide)
chain: FTCEVCGACFTQKGNLLRHIKL
B15: 46F_47I_49E_50V_52G_53A_54C_55F_67L_, Q9UKT9 (peptide)
chain: FICEVCGACFTQKGNLLRHIKL
B16: 46L_47G_49E_50I_52G_53F_54P_55C_67L_, Q9UKT9 (peptide)
chain: LGCEICGFPCTQKGNLLRHIKL
B17: 46F_47E_49E_50I_52G_53R_54N_55F_67L_, Q9UKT9 (peptide)
chain: FECEICGRNFTQKGNLLRHIKL
B18: 46L_47M_49E_50I_52G_53F_54F_55C_67L_, Q9UKT9 (peptide)
chain: LMCEICGFFCTQKGNLLRHIKL
B19: 46F_47N_49E_50I_52G_53H_54G_55F_67L_, Q9UKT9 (peptide)
chain: FNCEICGHGFTQKGNLLRHIKL
B20: 46F_47T_49P_50V_52G_53A_54Q_55F_67L_, Q9UKT9 (peptide)
chain: FTCPVCGAQFTQKGNLLRHIKL
B21: 46F_47K_49P_50I_52G_53H_54L_55F_67L_, Q9UKT9 (peptide)
chain: FKCPICGHLFTQKGNLLRHIKL
B22: 46F_47T_49N_50V_52G_53A_54G_55F_67L_, Q9UKT9 (peptide)
chain: FTCNVCGAGFTQKGNLLRHIKL
B23: 46L_47Q_49E_50I_52G_53F_54D_55C_67L_, Q9UKT9 (peptide)
chain: LQCEICGFDCTQKGNLLRHIKL
B24: 46L_47T_49N_50Q_52G_53F_54Q_55C_67L_, Q9UKT9 (peptide)
chain: LTCNQCGFQCTQKGNLLRHIKL
B25: 46F_47R_49D_50I_52G_53A_54Y_55F_67L_, Q9UKT9 (peptide)
chain: FRCDICGAYFTQKGNLLRHIKL
B26: 46F_47A_49D_50I_52G_53A_54C_55F_67L_, Q9UKT9 (peptide)
chain: FACDICGACFTQKGNLLRHIKL
B27: 46F_47E_49D_50I_52G_53A_54C_55F_67L_, Q9UKT9 (peptide)
chain: FECDICGACFTQKGNLLRHIKL
B28: 46F_47W_49D_50I_52G_53A_54C_55F_67L_, Q9UKT9 (peptide)
chain: FWCDICGACFTQKGNLLRHIKL
B29: 46F_47M_49D_50I_52G_53A_54C_55F_67L_, Q9UKT9 (peptide)
chain: FMCDICGACFTQKGNLLRHIKL
B30: 46F_47F_49D_50I_52G_53A_54C_55F_67L_, Q9UKT9 (peptide)
chain: FFCDICGACFTQKGNLLRHIKL
B31: 46F_47H_49D_50I_52G_53A_54C_55F_67L_, Q9UKT9 (peptide)
chain: FHCDICGACFTQKGNLLRHIKL
B32: 46F_47R_49D_50I_52G_53A_54C_55F_67L_, Q9UKT9 (peptide)
chain: FRCDICGACFTQKGNLLRHIKL
B33: 46F_47Y_49D_50I_52G_53A_54C_55F_67L_, Q9UKT9 (peptide)
chain: FYCDICGACFTQKGNLLRHIKL
B34: 46F_47S_49D_50I_52G_53A_54C_55F_67L_, Q9UKT9 (peptide)
chain: FSCDICGACFTQKGNLLRHIKL
B35: 46F_47T_49D_50I_52G_53A_54C_55F_67L_, Q9UKT9 (peptide)
chain: FTCDICGACFTQKGNLLRHIKL
B36: 46F_47C_49D_50I_52G_53A_54C_55F_67L_, Q9UKT9 (peptide)
chain: FCCDICGACFTQKGNLLRHIKL
B37: 46F_47Q_49D_50I_52G_53A_54C_55F_67L_, Q9UKT9 (peptide)
chain: FQCDICGACFTQKGNLLRHIKL

Molecular target: T1, CRBN, Q96SW2
Assay: log2 fold change of degron read counts, EGFP-low vs EGFP+ sorted cells (limma voom), compound-induced degradation; higher = more compound-induced degradation of the degron-EGFP fusion; degrons are variants of IKZF1/3 zinc finger 2; compound dose not given here
Details: Jurkat, 18 h
[1] = compound: compound 19 (5-tert-butyl-thalidomide)
[2] = compound: compound 22 (5-morpholino-thalidomide)
[3] = compound: compound 33 (diphenyl IMiD analogue)
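Also: pooled lentiviral library of zinc finger degron-EGFP fusions in mCherry-positive Jurkat cells, FACS-sorted after compound exposure, with degron abundance counted by next-generation sequencing.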

Sequence | log2 fold change of degron read counts [1] | log2 fold change of degron read counts [2] | log2 fold change of degron read counts [3] | log2 fold change of degron read counts (compound: thalidomide)
B1 | -2.42 | -3.25 | -2.92 | -2.39
B2 | -1.14 | 0.177 | 1.46 | 0.874
B3 | -2.85 | -3.1 | -2.83 | -3.04
B4 | -1.07 | -0.182 | 1.49 | -0.139
B5 | -3.08 | -3.34 | -2.73 | -2.44
B6 | -3.06 | -4.05 | -2.94 | -2.8
B7 | -0.0594 | 1.78 | 2.4 | 2.7
B8 | 0.437 | -0.686 | 1.57 | 1.59
B9 | -0.094 | 0.00255 | 2.45 | 1.45
B10 | -0.334 | -0.2 | 1.72 | 1.5
B11 | 0.807 | 2.69 | 2.23 | 3.69
B12 | 3.26 | 2.28 | 2.54 | 1.34
B13 | 3.74 | 3.85 | 3.1 | 1.37
B14 | 1.37 | 2.52 | 2.51 | 2.66
B15 | -0.743 | 2.1 | 2.52 | 2.75
B16 | -1.16 | -1.81 | -2.14 | -1.69
B17 | -2.61 | -2.28 | -0.395 | -0.731
B18 | -0.461 | -0.234 | 1.75 | 0.617
B19 | -2.44 | -2.67 | -3.6 | -2.95

Sequence | log2 fold change of degron read counts [1] | log2 fold change of degron read counts [2] | log2 fold change of degron read counts [3] | log2 fold change of degron read counts (compound: thalidomide)
B20 | 0.0342 | 2.63 | 2.78 | 2.72
B21 | -2.52 | -3 | -3.86 | -2.43
B22 | -0.827 | -0.181 | 0.811 | 0.259
B23 | -2.82 | -2.45 | -2.23 | -1.2
B24 | -2.38 | -2.53 | -1.48 | -1.47
B25 | -1.87 | -1.92 | -0.0846 | 0.62
B26 | 2.85 | 0.596 | -0.194 | -1.27
B27 | -0.944 | -2.76 | 0.061 | 0.157
B28 | 3.31 | 3.65 | 1.33 | -0.4
B29 | -1.13 | -0.637 | 1.57 | -0.555
B30 | 3.31 | 3.14 | 1.33 | -1.14
B31 | 1.53 | 1.18 | -0.205 | -1.25
B32 | -1.25 | -1.11 | 1.03 | 0.116
B33 | 3.33 | 3.42 | 1.9 | -0.704
B34 | 1.95 | 1.34 | 1.4 | -0.055
B35 | 1.04 | 1.6 | 1.21 | 0.886
B36 | 1.6 | 1.36 | 1.87 | 0.543
B37 | -0.256 | 2.12 | 1.17 | 3.3
